Screening results as filed in PubChem.
IL-1B inflam inh: inflammasome signaling inhibition, IL-1 beta readout; activity change, % at 57.5 µM; THP-1 LPS/ATP IL-1B secretion, AlphaLISA, 16 h; stronger effect = lower value; 360,000 tested, 4.7% active; in the data active = activity change below about -50%; inconclusive = mostly about -30% to -49%
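THP-1 cells pretreated 1 hr with compounds (up to 57.5 uM final), then stimulated with LPS (250 ng/mL final) plus ATP (1.25 mM final); secreted IL-1B measured by AlphaLISA after 16 hr, decreased signal indicating inhibition.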
Gal4-VP16 FLuc: counter-screen for ROR gamma inhibitors: Gal4-VP16 reporter; Potency, µM (titrated, usually from 53.6 µM), usual class: inhibitors; Drosophila S2 Gal4-VP16 UAS-luciferase, luminescence, 20 h; 310,000 tested, 3.5% active;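 note: Gal4-VP16 expression switched on by copper sulfate through the metallothionein promoter; nearly all actives have a fitted effect of over 50% in size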
MCF10A rereplic: DNA re-replication induction in MCF 10a cells | MCF 10A DNA re-replication, Hoechst nuclear intensity, 48 h | Potency, µM (highest dose often 46.1 µM), usual class: activators | 350,000 tested, 2.9% active; note: nearly all actives have a fitted effect of over 50% in size
RORg inh: blocks mouse ROR gamma transcriptional activity; P51450; Drosophila S2 Gal4-RORgamma UAS-luciferase reporter, 20 h; Potency, µM (titrated, usually from 53.6 µM), hits mostly inhibitors; 310,000 tested, 5.4% active; note: nearly all actives have a fitted effect of over 60% in size
Target sequence (P51450 whole entry, looked up, the tested form may be a part): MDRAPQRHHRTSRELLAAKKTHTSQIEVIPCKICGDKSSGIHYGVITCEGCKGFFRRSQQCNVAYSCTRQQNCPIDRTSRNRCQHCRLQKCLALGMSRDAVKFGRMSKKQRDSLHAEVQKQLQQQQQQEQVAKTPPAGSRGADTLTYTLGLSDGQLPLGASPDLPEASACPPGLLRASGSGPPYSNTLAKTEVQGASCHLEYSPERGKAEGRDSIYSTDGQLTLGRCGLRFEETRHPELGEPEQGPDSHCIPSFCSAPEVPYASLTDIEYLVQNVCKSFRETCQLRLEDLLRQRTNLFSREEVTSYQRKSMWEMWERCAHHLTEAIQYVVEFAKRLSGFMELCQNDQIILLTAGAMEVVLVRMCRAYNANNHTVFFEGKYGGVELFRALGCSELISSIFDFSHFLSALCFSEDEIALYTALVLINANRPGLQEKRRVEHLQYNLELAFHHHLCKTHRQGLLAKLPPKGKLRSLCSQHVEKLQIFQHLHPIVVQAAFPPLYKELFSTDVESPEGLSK
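Stably transfected Drosophila Schneider cells are the test system, with ROR gamma fused to Gal4 and luciferase under UAS control; luminescence is read after 20 hr of 700 uM copper sulfate induction at ambient temperature.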
SW480 rereplic: induces DNA re-replication in SW480 colon adenocarcinoma cells. 340,000 tested, 1.8% active. AID 624297. Potency, µM (titrated, usually from 46.1 µM), most hits filed as activators. SW480 DNA re-replication, Hoechst DNA content imaging, 48 h; note: nearly all actives have a fitted effect of over 55% in size
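First, 250 cells per well were seeded. Next, compound or vehicle (23 nL) was pinned in, plates sat 48 hr at 37 C. Finally Hoechst was added for 40 min before fluorescence scanning.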
Large screens that a line does not name were inactive; ! = not confirmed by another sample. Shown are actives, neighbours in structure and some others; about 11% of the full set was active somewhere. Unless noted, calls come from the whole dose curve; as a rule, active = well fitted curve in the direction sought with a large enough effect; inconclusive = small, poorly fitted or top-dose-only effect, or another doubt; inactive = no such curve, though single readings can be large; an effect the other way counts as inactive or inconclusive.

CCNC(=O)C1(C)CCCN(C(=O)CCc2cccs2)C1 (stereo not given)	none (no result: Gal4-VP16 FLuc, MCF10A rereplic, RORg inh, SW480 rereplic)
Cc1ccc(C(=O)CSc2nnc3c4ccccc4nc(C(C)(C)C)n23)cc1	MCF10A rereplic 6.5µM, SW480 rereplic 13µM
COc1ccccc1NS(=O)(=O)c1ccc(C)c(NC(=O)NC2CCCCC2)c1	IL-1B inflam inh inconclusive
O=C(CCC(=O)Nc1ccc(F)cc1)N/N=C/c1ccc(O)cc1O	SW480 rereplic 9.2µM
O=C(N/N=C/c1cc([N+](=O)[O-])cc(Br)c1O)C12CC3CCC(CC(C3)C1)C2	Gal4-VP16 FLuc 3.98µM, MCF10A rereplic inconclusive, RORg inh 5.01µM
CC(C(=O)Nc1nc2ccccc2[nH]1)N1C(=O)C2CC=CCC2C1=O (stereo not given)	RORg inh 10µM
O=C1NN=C(c2ccc(Cl)cc2)CC1c1cccc(Cl)c1 (stereo not given)	none
CCN(CC)CCCNc1nc(CN2CCOCC2)nc2sc3c(c12)CCC3	none
CCOc1cc(CNc2ccc(O)cc2)ccc1OCc1ccc(Cl)cc1Cl	IL-1B inflam inh -106, Gal4-VP16 FLuc inconclusive, MCF10A rereplic inconclusive, RORg inh 16µM, SW480 rereplic inconclusive
CCOC(=O)C1CCCN(C(=O)c2oc3ccccc3c2C)CC1 (stereo not given)	none (no result: Gal4-VP16 FLuc, MCF10A rereplic, RORg inh, SW480 rereplic)
COCC(=O)N1CCC2(CC1)CN(c1ccncc1)C2	none (no result: IL-1B inflam inh, MCF10A rereplic, SW480 rereplic)
O=C(O)C(c1ccccc1)N1C(=O)c2cccc3cccc(c23)C1=O (stereo not given)	none
C=CCNC(=O)Nc1ccc(Br)cc1Cl	none
O=C(NNC(=S)Nc1ccccc1Cl)c1ccncc1	none
CC(C)(C)C(=O)C(Oc1ccc(Cl)cc1)n1ccnc1 (stereo not given)	none (no result: IL-1B inflam inh)
CC1(C(=O)Nc2nccs2)CCN1C(=O)CC(c1ccccc1)c1ccccc1 (stereo not given)	none (no result: Gal4-VP16 FLuc, MCF10A rereplic, RORg inh, SW480 rereplic)
CCc1nnc(NC(=O)c2ccc(OC)c(S(=O)(=O)N3CCCC3)c2)s1	none (no result: Gal4-VP16 FLuc, RORg inh)
CC(CCC#N)[N+](=O)[O-] (stereo not given)	none (no result: IL-1B inflam inh, MCF10A rereplic, SW480 rereplic)
Cc1ccc(/C=N/NC(=O)c2cc(-c3ccc(C)o3)[nH]n2)cc1	MCF10A rereplic 4.6µM, SW480 rereplic inconclusive
CNC[C@H](O)c1ccc(OC(=O)C(C)(C)C)c(OC(=O)C(C)(C)C)c1	none (no result: IL-1B inflam inh)
O=C(/C=C/c1ccc(N2CCCCC2)c([N+](=O)[O-])c1)c1ccc(O)cc1	IL-1B inflam inh -95, Gal4-VP16 FLuc inconclusive, RORg inh 11µM, SW480 rereplic inconclusive
CCNC(=O)COC(=O)c1cc(C)n(-c2ccccc2)c1C	SW480 rereplic inconclusive
CCCN(CCC)CCCNC(=O)c1cc2c(=O)n(C)c3ccccc3c2n1C	IL-1B inflam inh -65, MCF10A rereplic inconclusive
Cc1cccc(Cn2cccc2/C=C2/C(=N)N3C=CSC3=NC2=O)c1	Gal4-VP16 FLuc 7.94µM, RORg inh 8.91µM
NNc1nc2c(-c3ccc(F)cc3)nnn2c2ccccc12	MCF10A rereplic 23µM, RORg inh inconclusive, SW480 rereplic inconclusive
CN(C)[C@H]1C(=O)C(C(=O)NCN2CCCC2)=C(O)[C@]2(O)C(=O)C3=C(O)c4c(O)cccc4[C@@](C)(O)[C@H]3C[C@@H]12	none (no result: IL-1B inflam inh)
CCCc1[nH]nc2c1C(c1ccsc1)C(C#N)=C(N)O2 (stereo not given)	IL-1B inflam inh -228
Cn1cc(C(=O)[C@@H]2CCc3[nH]cnc3C2)c2ccccc21	none (no result: IL-1B inflam inh)
CCCCOc1cc(C(=O)NCCN(CC)CC)c2ccccc2n1	IL-1B inflam inh -50!, Gal4-VP16 FLuc inconclusive, MCF10A rereplic 12µM!
C[C@H]1CN([C@@H](C)CO)C(=O)c2cc(NC(=O)C3CCCCC3)ccc2O[C@H]1CN(C)C(=O)Nc1ccc2c(c1)OCO2	none (no result: Gal4-VP16 FLuc, RORg inh)
CCCCOC(=O)c1ccc(N)cc1	Gal4-VP16 FLuc inconclusive, MCF10A rereplic inconclusive, RORg inh inconclusive
c1coc(-c2nnc(-c3ccco3)nn2)c1	IL-1B inflam inh -76, Gal4-VP16 FLuc inconclusive, RORg inh inconclusive, SW480 rereplic 4µM
C(=C\c1ccccc1)/CSc1nnc(-c2ccccc2)n1Cc1ccco1	Gal4-VP16 FLuc inconclusive, MCF10A rereplic 5.17µM, SW480 rereplic 23.1µM
COc1ccc2[nH]c3c(c2c1)CCN1C(=O)N([C@@H](C)C(=O)NC2CCN(Cc4ccccc4)CC2)C(=O)[C@]31C	SW480 rereplic inconclusive
O=C(CCCOc1ccccc1)N1CCN(c2ccc(F)cc2)CC1	RORg inh inconclusive
NC(=O)c1nsc(C(=O)N(c2ccc(F)cc2)C(C(=O)NCC2CCCO2)c2c[nH]c3ccccc23)c1N (stereo not given)	IL-1B inflam inh -60, Gal4-VP16 FLuc 16µM
C=CCN1CCN(c2nc3ccccc3nc2C#N)CC1	none (no result: IL-1B inflam inh, MCF10A rereplic, SW480 rereplic)
CC(=O)c1cccc(S(=O)(=O)N2CCC(c3nc4ccccc4[nH]3)CC2)c1	RORg inh inconclusive
COc1ccc(NC(=S)NN2CCOCC2)cc1OC	none
CCc1c(-c2ccc(OC)cc2)ncn1Cc1cccc(-c2ccccc2)c1	none (no result: Gal4-VP16 FLuc, MCF10A rereplic, RORg inh, SW480 rereplic)
CCCNS(=O)(=O)c1cccc(C(=O)OCc2cc(=O)oc3cc(OC)ccc23)c1	MCF10A rereplic 7.31µM, SW480 rereplic inconclusive
C=CCn1c(-c2cccc(S(=O)(=O)N(CC)CC)c2)n[nH]c1=S	RORg inh inconclusive
O=C(O)c1ccc2c(c1)C(=O)N([C@H](Cc1ccc3ccccc3c1)C(=O)O)C2=O	none (no result: IL-1B inflam inh, MCF10A rereplic, SW480 rereplic)
COc1ccc(CCn2c(N)c(C(=O)NCc3ccco3)c3nc4ccccc4nc32)cc1OC	none
N=C(N)S/C=C\C(=O)O	Gal4-VP16 FLuc 32µM, RORg inh 32µM (no result: IL-1B inflam inh, MCF10A rereplic, SW480 rereplic)
Cc1ccc(-c2csc(/C(C#N)=C/Nc3ccc4c(c3)OCCO4)n2)cc1	MCF10A rereplic 3.66µM, SW480 rereplic inconclusive
Cc1cccc(Nc2nc(N)c([N+](=O)[O-])c(N3CC(C)CC(C)C3)n2)c1 (stereo not given)	IL-1B inflam inh -101.4, Gal4-VP16 FLuc inconclusive, SW480 rereplic inconclusive
CCOc1ccc(C(O)(CCC(C)C)C(CN2CCOCC2)c2ccccc2)cc1 (stereo not given)	IL-1B inflam inh -60.1, MCF10A rereplic inconclusive, SW480 rereplic 23.1µM
O=C(c1c[nH]c(C(=O)N2CCN(c3ccccc3F)CC2)c1)c1cccc(Cl)c1Cl	MCF10A rereplic 3.66µM, SW480 rereplic inconclusive
Brc1cccc(-c2nc3c4ccccc4ccn3c2Cc2ccccc2)c1	none (no result: Gal4-VP16 FLuc, MCF10A rereplic, RORg inh, SW480 rereplic)
CSc1ccc(/C=N/n2c(C3CCCCC3)n[nH]c2=S)cc1	IL-1B inflam inh -61.9, Gal4-VP16 FLuc inconclusive, MCF10A rereplic 16.4µM, RORg inh 1.58µM, SW480 rereplic inconclusive
CCc1cc(-c2n[nH]c(C)c2-c2nc(C)cs2)c(O)cc1OC	IL-1B inflam inh -77.5, Gal4-VP16 FLuc inconclusive, RORg inh 12.6µM
C=CCn1c(CSc2nnc(-c3ccccc3)n2C)n[nH]c1=S	MCF10A rereplic inconclusive
O=C(O)c1cccc(CN2C(=O)S/C(=C/c3cccc([N+](=O)[O-])c3)C2=O)c1	Gal4-VP16 FLuc 7.1µM, MCF10A rereplic inconclusive, RORg inh 5.6µM, SW480 rereplic inconclusive
Cc1cccc(OCCNc2ccc([N+](=O)[O-])cn2)c1	none
Cn1c2ccc(F)cc2c2nnc(SCCN3CCCCC3)nc21	IL-1B inflam inh -60
